Each structure is given as a SMILES string. Out of some 360,000 compounds screened, about 9,100 (2.5%) were called active. Roughly 4% stayed inconclusive and do not appear here. The full list was thinned out, with actives kept by preference. Unmarked numbers belong to inactive results. No stated cut-off is given here; in the data, active means max response below about -50%; inconclusive means no clear call, values can overlap the other calls; inactive means above that.
On the % scale 0 is the no-effect control and ±100 the full control effect.

D(3) dopamine receptor (Homo sapiens), sequence (P35462 whole entry, looked up): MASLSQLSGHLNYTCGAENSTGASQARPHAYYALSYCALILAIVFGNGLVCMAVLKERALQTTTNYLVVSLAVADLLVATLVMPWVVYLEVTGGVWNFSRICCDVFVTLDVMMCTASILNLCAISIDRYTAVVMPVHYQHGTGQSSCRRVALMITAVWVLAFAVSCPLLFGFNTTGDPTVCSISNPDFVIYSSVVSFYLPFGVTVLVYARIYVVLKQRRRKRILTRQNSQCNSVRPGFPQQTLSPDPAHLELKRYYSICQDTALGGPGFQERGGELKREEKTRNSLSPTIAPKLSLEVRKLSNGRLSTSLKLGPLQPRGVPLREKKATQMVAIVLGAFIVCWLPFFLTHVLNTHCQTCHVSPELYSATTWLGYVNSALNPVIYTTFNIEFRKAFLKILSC

The assay deals with D(3) dopamine receptor (Homo sapiens) (UniProt P35462). Put plainly: qHTS of D3 Dopamine Receptor Antagonist: qHTS. The following applies: D3R cells, DiscoveRx beta-arrestin luminescence, antagonist mode; stronger effect = lower value. The gist of the method:
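Cells expressing the human receptor were seeded at 1500 cells/well, incubated overnight at 37 degrees C in 5% CO2, then exposed to library compounds with dopamine controls for 90 minutes at 37 degrees C before luminescent detection.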
(In general: qHTS replaces the single test concentration by a dilution series.)
On to `CC1CC(C)CN(CCOc2cccc3ccccc23)C1` (stereo not drawn), for which the max response, negative = inhibition is -86.3% (active).
The result for `CCOC(=O)[C@]12CCC=C1N(Cc1ccco1)C(=O)[C@H](CC(=O)NCc1cccc(C(F)(F)F)c1)C2` reads -18.6%.
Then `CC(=NNC(=S)N1CCCCCC1)c1ccccn1`, with 18.7%; and `CCc1nc2c(OCCOc3ccccc3)cccn2c1N(C)C(=O)c1ccccc1F`, with 14.9%; and `CCCCCn1nnnc1C1c2ccccc2C(=O)N1Cc1ccco1` (stereo not drawn), with -21.5%.
Then `CCNC(=O)C1(C)CCN(C(=O)c2ccccc2)C1` (stereo not drawn), with 0%; and `CCOC(=O)C(NC(C)=O)C(=O)Nc1ccc(OC)cc1` (stereo not drawn), with -11.9%.
Take `Cc1cc(Br)cn2c(Cc3cccc(F)c3)c(-c3cccc(Br)c3)nc12`: the max response, negative = inhibition is 0.913%.
The result for `Cn1c(=O)[nH]c(=O)c2c1nc(N1CCN(CCO)CC1)n2CCSc1nc2ccccc2s1` reads -66.2% (active).
The result for `COc1ccc(C(CNC(=O)c2ccc(OCc3cscn3)cc2)N2CCCC2)cc1` (stereo not drawn) reads -19.8%.
The result for `O=C(NN=Cc1ccc2c(c1)CCC2)c1ccccc1O` reads 10.4%; that for `S=C(Nc1ccc(Br)cc1)NC1CCN(Cc2ccccc2)CC1`, -58.1% (active).
As to `CCC(=O)Nc1sc(C(=O)Nc2ccccc2)c(C)c1C(=O)OC`, the max response, negative = inhibition was 31.4%.
`COc1ccc(-c2cc(=O)oc3cc(OCC(=O)N(C)C4CCS(=O)(=O)C4)ccc23)cc1` (stereo not drawn): the max response, negative = inhibition was -51.8% (active).
The result for `CC(O)C(NS(=O)(=O)c1ccc(Cl)cc1)C(=O)OCc1cc([N+](=O)[O-])cc2c1OCOC2` (stereo not drawn) reads -82.9% (active); that for `CC(=O)Nc1cc(-c2ccc(N3CCN(C)CC3)cc2)cn2c(-c3cccc(C(=O)N(C)C)c3)cnc12`, 9.1%; that for `CCc1nc2c(OCc3ccc(F)c(F)c3)cccn2c1N(C)C(=O)c1ccco1`, 15.7%.
The result for `COc1ccc(C(=O)NCCNc2ccc([N+](=O)[O-])cn2)cc1` reads -27.5%.
As for `CNc1ccc([N+](=O)[O-])cc1C(=O)O`, the max response, negative = inhibition is -6.53%.
Regarding `CCN(CC)CCCNC(=O)c1cc(-c2cccc(Cl)c2)on1`, the max response, negative = inhibition is -19.8%.
The result for `O=C(CN1C(=O)c2cccc3cccc1c23)Nc1ccccc1` reads 5.41%; that for `Clc1cccc(Cc2c(-c3cccc(Cl)c3)nc3ccc(Cl)cn23)c1`, 33.1%; that for `Cc1c(C(=O)NC(C)C2CC3CCC2C3)cccc1[N+](=O)[O-]` (stereo not drawn), 10.2%.
Then `CCCC(NS(=O)(=O)c1ccc(OC)cc1)C(=O)O` (stereo not drawn), with -4.83%; and `CCNC(=O)C1CCCN(C(=O)c2cc(F)ccc2C)CC1` (stereo not drawn), with 15.3%.
With `CCCOc1ccc(C2C(C(=O)c3ccc(C)o3)=C(O)C(=O)N2CCCn2ccnc2)cc1` (stereo not drawn), the max response, negative = inhibition is -63.3% (active).
The result for `Cc1nnc(SC(C)C(=O)c2c[nH]c3ccccc23)n1C1CC1` (stereo not drawn) reads 20.8%; that for `CCOC(=O)C1(C)CCCN(C(=O)c2ccc(N(C)C)cc2)C1` (stereo not drawn), 3.97%.
Then `COc1ccc(-c2nc(CS(=O)CC(=O)NCc3cccnc3)c(C)o2)cc1OC` (stereo not drawn), with -53.3% (active); and `CC1CC(NC(=S)N(C)C)CC(C)(C)C1` (stereo not drawn), with -2.04%.
The result for `C/C(=N\NC(=O)c1ccc(C)cc1)C1C(=O)c2ccccc2C1=O` reads -89.4% (active); that for `O=C(c1ccccc1)N1CCN(c2cc(-c3ccccc3)nc3cc(-c4cccc(Cl)c4)nn23)CC1`, 14.3%.
`CC1(C(=O)NS(=O)(=O)c2cccc(F)c2)CCN1C(=O)c1cccc2ccccc12` (stereo not drawn): the max response, negative = inhibition is -11.4%.
Then `O=[N+]([O-])c1ccc(CN2CC(N3CC=CC3)CS2(=O)=O)cc1` (stereo not drawn), with 9.3%; and `Nc1nc2c(ncn2[C@@H]2O[C@H](CNS(=O)(=O)N3CCc4ccccc4C3)[C@@H](O)[C@H]2O)c(=O)[nH]1`, with 4.77%.
Then `CC(CCc1ccccc1)NC(=O)c1ccc(Br)o1` (stereo not drawn), with -10.2%; and `Cc1cccc(N2C(=O)N3[C@H](c4ccc(F)cc4)[C@@H]4C(=O)N(C5CCCCC5)C(=O)[C@@H]4[C@]3(Cc3ccccc3)C2=O)c1`, with -58.6% (active); and `Cc1cccc(CN2CCN(C3CN(Cc4cn(Cc5cc(C)cc(C)c5)nn4)S(=O)(=O)C3)CC2)c1` (stereo not drawn), with 0.506%.
The result for `COc1ccc(-c2ccc3[nH]c4c(c3c2)CCN2C[C@H]3[C@H](C)ON(C)[C@H]3C[C@@H]42)cc1` reads -2.08%; that for `CC1(C(=O)NCc2ccco2)Cc2c(-c3ccc4c(c3)OCO4)ccnc2O1` (stereo not drawn), 5.33%; that for `Cc1ccc(C)c(C(O)c2ncc(-c3cccc4ccccc34)[nH]2)c1` (stereo not drawn), -3.53%.
As for `C[C@@H]1CN([C@H](C)CO)C(=O)CCCn2cc(nn2)CO[C@H]1CN(C)S(C)(=O)=O`, the max response, negative = inhibition is 12.7%.
Then `COc1ccccc1/C=C/C=N/NC(=O)CN1CCN(Cc2ccccc2)CC1`, with -17.6%.
Then `CCn1c(O)c(N=NC(=O)c2cccc(S(=O)(=O)N3CCCCC3)c2)c2ccccc21`, with 6.1%; and `CC1CCC2(CC1)NC(=O)N(CC(=O)NCc1ccco1)C2=O` (stereo not drawn), with -7.59%.
Take `CC(C)CCNc1nc(N2CCCC2)c2c(c1C#N)CCN(C)C2`: the max response, negative = inhibition is -65.7% (active).
As to `O=[N+]([O-])c1ccccc1S(=O)(=O)Nc1cccc2cccnc12`, the max response, negative = inhibition was -72% (active).
The result for `CCc1nc2ccc(C(=O)Nc3cc(-c4ccccc4)ccc3OC)cn2c1N(CC)CC(=O)N(C)C` reads -16.4%.

Source of the values: PubChem BioAssay AID652054 (National Center for Advancing Translational Sciences (NCATS), 2013).
